# G9a inh: inhibitors of human histone lysine methyltransferase G9a. Q96KQ7. G9a H3K9 monomethylation, AlphaScreen, 2 h. Potency, µM (top dose mostly 102 µM), actives largely listed as inhibitors. 350,000 compounds, 8.8% hits. AID 504332; further: nearly all actives have a fitted effect of over 75% in size
#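 G9a (20 nM) preincubated 15 min RT with compounds, then 500 nM biotinylated H3K9 peptide and 20 uM SAM added; 2 h RT reaction. Monomethyl-H3K9 product detected by AlphaScreen with anti-H3K9me1 antibody, streptavidin donor and anti-rabbit IgG acceptor beads.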
# BAZ2B block: BAZ2B (human) inhibition; Q9UIF8; 360,000 compounds, 4.4% hits; AlphaScreen BAZ2B-H3K14Ac peptide displacement; Potency, µM (series often up to 114 µM), usual class: inhibitors; further: nearly all actives have a fitted effect of over 60% in size
#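 BAZ2B 50 nM plus b-H3(5-23)K14Ac 50 nM, PBS pH 7.4/0.01% Tween-20, 30 min RT; compound added (max 110 uM), 30 min RT; streptavidin donor/Ni-chelate acceptor beads 10 ug/mL final, 20 min dark; AlphaScreen read.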
# CtBP-E1A inh: blocks the CtBP interaction with E1A | AlphaScreen GST-E1A/His-CtBP binding, 1536-well; stronger effect = lower value | activity change, % (test concentration not listed) | 340,000 compounds, 0.49% hits | AID 651724; in the data active means activity change below about -65%; inconclusive means mostly about -30% to -63%
#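 Homogeneous bead-based format: GST-tagged E1A captured on glutathione donor beads, His-tagged CtBP on nickel acceptor beads; compounds precede bead addition by 2 h at 37 °C.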
# JMJD2A Tudor: inhibitors of human JMJD2A Tudor domain; O75164; AlphaScreen JMJD2A-Tudor / H3K4me3 peptide binding; Potency, µM (series often up to 114 µM), most hits filed as inhibitors; 390,000 compounds, 4.4% hits; AID 504339; further: nearly all actives have a fitted effect of over 50% in size
# Six1-Eya2 inh: Six1/Eya2 interaction inhibition; Q15475+O00167; AlphaScreen GST-Six1/His-Eya2 binding, biochemical; stronger effect = lower value; activity change, % (concentration not given with the values); 360,000 compounds, 0.56% hits; AID 651725; in the data active means activity change below about -65%; inconclusive means mostly about -30% to -63%
#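 AlphaScreen with GST-Six1 and His-Eya2 (5X mix: 250 nM and 500 nM), glutathione donor and nickel acceptor beads; buffer 50 mM Tris pH 8.0, 300 mM NaCl, 1 mM TCEP; 1 h at 37 C in the dark.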
# HP1b binding inh: blocks HP1-beta chromodomain binding to methylated histone tails. AlphaScreen HP1-beta / biotin-H3K9me3 peptide binding. P83916. 390,000 compounds, 0.56% hits. Potency, µM (doses to about 114 µM), usual class: inhibitors; further: nearly all actives have a fitted effect of over 70% in size
#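 HP1-beta protein (50 nM final) preincubated 30 min at room temperature with biotinylated H3(1-18)K9me3 peptide (50 nM) in PBS pH 7.4, 0.01% Tween-20, then compound added for 30 min. AlphaScreen streptavidin donor/nickel chelate acceptor beads (10 ug/mL final), 30 min dark, luminescence read.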
# Hits are given with their value; i = inactive; ? = inconclusive; nt = not tested or not shown; ! = repeats disagree; [ ] = dose if it differs, or a comment. Rows were chosen to be rich in hits. Some 10% of all compounds tested hit in one or more screens of this group. Unless noted, the call rests on the fitted dose curve; in most records, active means well fitted inhibition curve with a large enough effect; inconclusive means small, poorly fitted or top-dose-only effect; inactive means no such curve, though single readings can be large or run the other way.
SMILES,G9a inh,BAZ2B block,CtBP-E1A inh,JMJD2A Tudor,Six1-Eya2 inh,HP1b binding inh
Cc1ccc(NC(=O)C2=CCN(S(=O)(=O)c3ccc(F)cc3)CC2)c(C)c1,?,i,i,i,i,i
N=c1c2c(-c3ccccc3)c(-c3ccccc3)n(Cc3ccco3)c2ncn1CCCN1CCOCC1,?,?,i,i,i,i
CCCCn1cc(S(=O)(=O)c2ccc(OC)cc2)c(=O)c2cc(F)c(F)cc21,i,i,nt,i,nt,i
Cc1cc(NC(=O)CSc2c(C)[nH]c3ccccc23)no1,50µM,i,i,i,i,i
COCCN1CSC(=S)N(Cc2ccco2)C1,45µM,i,i,?,i,i
COc1cc2c(cc1OC)[C@@H]1O[C@](CCCCN3C(=O)c4ccccc4C3=O)(C2)Oc2cc(C)n(-c3ccccc3)c(=O)c21,nt,i[22.9 µM],nt,nt,nt,nt
COc1cccc(N(Cc2nnc3n2CCCCC3)C(=O)Nc2cccc(Cl)c2)c1,i,i,nt,i,nt,i
CCCCOc1ccc(NC(=O)CSc2cccc3cccnc23)cc1,i,i,-88.3,i,?,i
c1cncc(-c2cccnc2)c1,nt,40µM,?,i,?,i
O=C(c1cccc(NS(=O)(=O)c2ccc(Br)cc2)c1)N1CCCCC1,i[0.501 µM],i,i,i,i,i
O=C(NCc1ccccc1F)C1CCN(c2nn3cc(-c4ccc(F)cc4)nc3s2)CC1,i,i,nt,i,nt,i
COc1ccc(CCNC(=O)C(=O)NCC(c2ccc3c(c2)OCO3)N2CCOCC2)cc1 (stereo not drawn),i,i,nt,i,nt,i
CC(C)n1c(=S)[nH]c2cc(Cl)ccc21,10µM,?,nt,?,i,i
CCOC(=O)c1cccc(NC(=O)CN2CCN(c3ccc(OC)cc3)CC2)c1,56µM,?,i,?,i,i
COCC(C)N=C1NN=C(c2ccc(NC(C)=O)cc2)CS1 (stereo not drawn),11.2µM,?,i,i,i,i
Cc1ccc(-c2csc(NC(=O)c3ccco3)n2)cc1C,nt,i,i,i,i,i
c1csc(-c2nc(N3CCN(Cc4ccc5c(c4)OCCO5)CC3)c3ccccc3n2)c1,nt,nt,nt,?,nt,i
O=C(NCc1ccccc1F)C1CCCN(C(=O)N2CCOc3ccccc32)C1 (stereo not drawn),?,i,nt,i,nt,i
COc1ccc(NS(=O)(=O)c2ccc3oc(=S)[nH]c3c2)cc1,35µM,i,i,i[11.4 µM],i,i
CN(CC(=O)NC(=O)NCc1ccccc1)Cc1ccc(Cl)cc1,44.7µM,i,i,i,i,i
COc1cc(NS(=O)(=O)c2ccc(NC(=S)NC(=O)/C=C/c3ccc(OC)c(OC)c3)cc2)ncn1,40µM,13µM,nt,i[11.4 µM],i,22µM
COc1ccc(Oc2ncnc3c2oc2ccccc23)cc1,i,i,nt,i,nt,i
O=c1/c(=C/c2ccccn2)sc2nc3ccccc3n12,50µM,i,i,?,i,i
Cc1cc2oc(C(=O)N(Cc3ccccc3F)C3CCS(=O)(=O)C3)c(C)c2cc1Cl (stereo not drawn),i,i,nt,i,nt,i
COc1cc(/C=N/n2c(=S)[nH]nc(C)c2=O)cc([N+](=O)[O-])c1O,i,i,i,?,i,i
SMILES,G9a inh,BAZ2B block,CtBP-E1A inh,JMJD2A Tudor,Six1-Eya2 inh,HP1b binding inh
Cc1ccc(S(=O)(=O)NCC(c2ccc(N(C)C)cc2)N2CCc3ccccc32)cc1C (stereo not drawn),5.6µM,6.3µM,nt,7.1µM,nt,i
CCNc1nc(NC(N)=S)nc(NC(C)(C)C)n1,3.5µM,i,i,i,i,?
CC1CCCCN1CCCNC(=O)c1[nH]c2ccccc2c1Sc1ccc(Cl)cc1 (stereo not drawn),?,i,nt,i,nt,i
CCC(CC)c1nnc(NC(=O)CCS(=O)(=O)Cc2ccccc2)s1,18µM,i,i,i,i,i
COc1ccc(N2CCN(c3oc(-c4ccccc4C)nc3S(=O)(=O)c3ccccc3)CC2)cc1,?,?,nt,i,nt,i
Cn1c(=O)c2c(ncn2CCN(CCO)Cc2ccccc2)n(C)c1=O,39.8µM,i,i,i,i,i
Fc1ccccc1/C=N/Nc1nn[nH]n1,20µM,?,i,79.4µM,i,i
O=C1/C(=C\c2ccco2)SC(=S)N1c1ccc(O)cc1,40µM,35µM,i,?,i,i
Cc1ccc(C2c3[nH]c4ccccc4c3CCN2C(=O)c2ccccc2Br)cc1 (stereo not drawn),i,?,nt,?,nt,i
O=S(=O)(c1ccccc1)N1CCC2(CCCN(c3ccncc3)C2)CC1,i[12.7 µM],nt,nt,nt,nt,nt
CO[C@H]1C[C@@H]2CC[C@@H](C)[C@@](O)(O2)C(=O)C(=O)N2CCCC[C@H]2C(=O)O[C@H]([C@H](C)C[C@@H]2CC[C@@H](O)[C@H](OC)C2)CC(=O)[C@H](C)/C=C(\C)[C@@H](O)[C@@H](OC)C(=O)[C@H](C)C[C@H](C)/C=C/C=C/C=C/1C,i[12.7 µM],nt,nt,nt,nt,nt
Cc1ccc(S(=O)(=O)CC(c2ccccc2)N2CCCCC2)cc1 (stereo not drawn),50.1µM,i,i,i,i,i
COc1ccc(-c2csc(-c3nc(-c4ccc(Br)s4)cs3)n2)cc1F,i,i,nt,i,nt,i
CCOc1ccc(NC(=O)Cn2c(C)cc3ccccc3c2=O)cc1,i,i,nt,i,nt,i
Cc1sc(NC(=O)COc2ccccc2)c(C#N)c1C,10µM,i,i,i,i,?
COc1ccc(N=Nc2nc3ccc(Br)cc3n2C)cc1,6.31µM,63.1µM,i,?,?,?
COc1ccc(C(=O)Nc2ccccc2-c2nc3ccccc3s2)cc1OC,i,i,nt,i,nt,i
COc1cn(CC(=O)Nc2ccc(F)cc2)c(CN2CCCCC2)cc1=O,i,i,nt,i,nt,i
N#CC1=C(N)SC(N)=C(C#N)C1c1ccnc2ccccc12,2.5µM,?,i,56µM,i,i
CC(C)CCN1C(=O)N(c2ccccc2)C(=O)C1CC(=O)Nc1ccc(Cl)cc1 (stereo not drawn),i,i,nt,i,nt,i
Cc1cc(N2CCN(c3cc(Cl)ccc3C)CC2)n2nc(-c3ccccc3)nc2n1,i,i,nt,i,nt,i
COc1ccc(CC(=O)Nc2c(C(=O)N3CCN(c4ccccc4OC)CC3)oc3ccccc23)cc1OC,35µM,?,i,?,i,i
CN(CC(=O)NCc1ccccc1)Cc1ccc(Cl)cc1,i,i,i,i,i,i
N#Cc1nc(-c2cccs2)oc1N1CCN(c2ccccc2)CC1,8.91µM,?,i,?,?,i
Fc1ccc2c(c1)C1C=CCC1C(c1cc3c(cc1Br)OCO3)N2 (stereo not drawn),i[12.7 µM],i,i,45µM,i,i

# Screens from PubChem.
